Most compounds without a hit are left out; they make up all but 1.6% or so of the library.
KCNQ2 inh = KCNQ2 (rat) channel inhibition. O88943. CHO-K1 KCNQ2, FluxOR thallium flux, 20 min; hits give low values. B-score at 10 µM. actives 1.1% (n = 310,000). AID 2156;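 active = fluorescence ratio B-score at most minus 3 library SDs, with starting brightness B-score within 2 library SDs, cut at about -5.5 in these data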
Target sequence (O88943 whole entry, looked up): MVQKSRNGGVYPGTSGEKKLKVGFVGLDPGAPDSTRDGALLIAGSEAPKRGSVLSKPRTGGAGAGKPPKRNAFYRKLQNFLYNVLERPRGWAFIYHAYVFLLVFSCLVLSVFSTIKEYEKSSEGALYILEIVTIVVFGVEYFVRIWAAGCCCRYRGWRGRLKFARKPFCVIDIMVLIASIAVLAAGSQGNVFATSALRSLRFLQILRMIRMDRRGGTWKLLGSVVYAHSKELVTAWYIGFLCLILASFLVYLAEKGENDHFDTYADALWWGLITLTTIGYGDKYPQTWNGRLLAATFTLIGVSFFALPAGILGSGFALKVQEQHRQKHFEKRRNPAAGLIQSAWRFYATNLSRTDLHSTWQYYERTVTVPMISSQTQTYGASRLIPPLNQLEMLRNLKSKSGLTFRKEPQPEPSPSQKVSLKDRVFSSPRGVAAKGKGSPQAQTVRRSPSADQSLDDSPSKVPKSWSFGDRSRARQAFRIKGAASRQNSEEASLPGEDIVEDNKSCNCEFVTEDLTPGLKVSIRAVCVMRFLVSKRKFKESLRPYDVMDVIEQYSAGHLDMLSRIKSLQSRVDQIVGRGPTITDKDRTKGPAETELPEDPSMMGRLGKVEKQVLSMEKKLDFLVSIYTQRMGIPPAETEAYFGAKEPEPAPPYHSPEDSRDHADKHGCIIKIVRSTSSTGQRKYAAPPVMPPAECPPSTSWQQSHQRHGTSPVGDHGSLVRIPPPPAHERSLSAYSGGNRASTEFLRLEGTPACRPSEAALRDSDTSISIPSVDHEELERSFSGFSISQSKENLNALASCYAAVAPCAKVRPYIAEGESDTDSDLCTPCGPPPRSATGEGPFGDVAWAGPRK
KCNQ2 enhance = enhances the rat KCNQ2 potassium channel. O88943. CHO-K1 KCNQ2, FluxOR thallium flux fluorescence; hits give high values. B-score at 10 µM. actives 0.54% (n = 310,000). AID 2239;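 active = fluorescence ratio B-score at least 3 SD of library B-scores, with initial fluorescence B-score within 3 of them, cut at about 5.3 in these data; same plate scores as AID 2156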;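 also: B-score of peak minus minimum over baseline fluorescence ratio after K+ and Tl+ stimulus; positive B-score means potentiation of KCNQ2 with more thallium influx and brighter signal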
Kir21 conf inh = confirmation of mouse Kir2.1 potassium channel inhibitors; shares compounds with KCNQ2 enhance; Kir2.1-expressing cells, FluxOR thallium flux fluorescence; hits give low values; Tl flux remaining, % of negative control (hits give low values), % at 10 µM; actives 41% (n = 2,300);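 active = Primary-screen hit whose thallium flux fell at least 3 control SD below untreated wells in both duplicates, with normal baseline fluorescence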
HEK293 Tl flux = counter-screen for Kir2.1 inhibitors: effect in parental HEK293 cells | shares compounds with KCNQ2 enhance | FluxOR thallium flux fluorescence; 0% = unstimulated blank wells | FluxOR signal as % of negative control (100 = no effect), % at 10 µM | actives 19% (n = 2,300) | AID 2105;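 active = dye signal at least 3 control SD above or below untreated wells in both duplicates, raw fluorescence within 3, either direction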;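 also: percent is based on the flux ratio of peak minus minimum fluorescence over baseline F0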
CHO-K1 ctr = counter-screen for KCNQ2 potentiators: effect in parental CHO-K1 cells. shares compounds with KCNQ2 enhance. FluxOR thallium flux fluorescence; zero = vehicle mean+3SD, 100% = vehicle-minus-blank window. activity increase over 3SD of controls, % at 10 µM. actives 43% (n = 1,200). AID 2282;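 active = signal rise of at least 3 SD above the untreated control mean, in both duplicate wells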;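 also: counter screen of KCNQ2 potentiator hits so any rise reflects channel-independent effects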
KCNQ1 pot spec = selectivity of KCNQ2 potentiators: effect on human KCNQ1; activation over 3SD threshold, % at 10 µM; AID 2283; actives 28% (n = 1,200); CHO KCNQ1 stable, FluxOR thallium flux fluorescence; beyond 3SD, as % of vehicle-control signal; shares compounds with KCNQ2 enhance;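 active = fluorescence ratio rise of at least 3 SD of vehicle wells above their mean, in both replicate wells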
KCNQ2 pot confirm = rat KCNQ2 channel potentiator confirmation; CHO-KCNQ2 cells, FluxOR thallium flux fluorescence; potentiation, less the hit threshold, % at 10 µM; shares compounds with KCNQ2 enhance; AID 2287; actives 68% (n = 1,200);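 active = fluorescence ratio rising 3 SD or more over the vehicle control mean in both replicates, plus primary screen hit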;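 also: peak minus minimum thallium fluorescence divided by baseline after K/Tl stimulus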
Kir21 spec = tests whether KCNQ2 potentiators also affect mouse Kir2.1; actives 2% (n = 1,200); shares compounds with KCNQ2 enhance; AID 2345; HEK293 Kir2.1, FluxOR thallium flux fluorescence; activity over 3SD threshold, % at 10 µM;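 active = fluorescence ratio rise of at least 3 SD above the vehicle-control mean, seen in both replicates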
KCNQ2 W236L pot = rat KCNQ2 W236L mutant potentiation by KCNQ2 potentiators; actives 10% (n = 940); current increase over 3SD of negative controls (%), hits give high values, % at 25 µM; CHO KCNQ2-W236L, automated patch clamp current; shares compounds with KCNQ2 enhance;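 active = current increase at least 3 SD of the untreated controls above them in both duplicate recordings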
Numbers stand for hits; . = inactive; / = no result shown.

SMILES	KCNQ2 inh	KCNQ2 enhance	Kir21 conf inh	HEK293 Tl flux	others
Cc1ccc(NC(=S)NC(=O)c2sc3ccccc3c2Cl)c(C(=O)O)c1	.	13.7	.	.	CHO-K1 ctr=2.0;KCNQ1 pot spec=.;KCNQ2 pot confirm=28.7;Kir21 spec=.;KCNQ2 W236L pot=.
C#CCn1c(=NC(=O)CSC(C)=O)sc2cc(F)ccc21	.	20	.	.	CHO-K1 ctr=.;KCNQ1 pot spec=.;KCNQ2 pot confirm=62;Kir21 spec=.;KCNQ2 W236L pot=36%
COc1ccc(C2CCCN2CC(O)COc2ccccc2C(C)C)cc1 (configuration not stated)	-6.6	.	30%	.
COc1ccc(CCC(C)NCc2ccc(C(F)(F)F)cc2)cc1 (configuration not stated)	.	.	/	/
O=C(c1cccc(Cl)c1)N1CCC(c2nc3ccccc3[nH]2)CC1	.	.	/	/
CN(C)CC1CCCCC1OC(=O)c1ccc(Cl)cc1 (configuration not stated)	.	.	/	/
Oc1ccc(N=Nc2ccc3c(c2)OCCO3)c2ncccc12	.	12	.	.	CHO-K1 ctr=2.9;KCNQ1 pot spec=.;KCNQ2 pot confirm=.;Kir21 spec=.
CC(/C=C/C=C/c1ccccc1)=N/NC(=O)CNc1ccccc1C	.	.	/	/
CC(C)OCCCNC(=O)c1cc(-c2cccnc2)nc2ccccc12	.	.	/	/
Cc1ccc(OC(=O)C(C)c2cccc(C(=O)c3ccccc3)c2)cc1 (configuration not stated)	.	/	/	/
O=C(Nc1ccccc1)NC1CCCCC1	.	.	/	/
Cc1ccc(NC2=C(NC(=O)c3ccccc3)C(=O)c3ccccc3C2=O)cc1Cl	.	/	/	/
O=C(OCC(=O)N1CCc2ccccc2C1)c1cccnc1Cl	.	.	/	/
CCCn1c(=S)[nH]c2sc3c(c2c1=O)CCCC3	.	10	.	342%	CHO-K1 ctr=.;KCNQ1 pot spec=40;KCNQ2 pot confirm=27;Kir21 spec=.;KCNQ2 W236L pot=.
N#CCc1nn(-c2ccc(F)cc2)c(N)c1C#N	.	/	/	/
O=C(CNC(=O)c1cccs1)N/N=C/c1cccc(Cl)c1	.	.	/	/
Oc1cncc(Cc2ccccc2)c1	.	/	/	/
COc1ccc(CCC(=O)NC(C)c2ccccc2)cc1OC (configuration not stated)	.	.	/	/
COc1ccc(C[C@H]2CN3C(=NC[C@@H]3Cc3ccccc3)N2CCNC(=O)CCC2CCCCC2)cc1	.	/	40.0%	.
CC(=O)NNC(=S)NC(=O)C(c1ccccc1)c1ccccc1	.	/	/	/
COc1ccc(CSC(=N)N)cc1[N+](=O)[O-]	.	.	/	/
CCCC(c1nnnn1CS(=O)(=O)c1ccc(C)cc1)N1CCN(CC)CC1 (configuration not stated)	.	5.5	.	.	CHO-K1 ctr=32;KCNQ1 pot spec=.;KCNQ2 pot confirm=0.3;Kir21 spec=.;KCNQ2 W236L pot=.
Cc1ccc(C(=O)Nc2ccccc2-c2ccccc2)cc1[N+](=O)[O-]	.	/	/	/
O=C(N/N=C/c1ccccn1)c1cc(Br)ccc1O	.	7.3	.	228%	CHO-K1 ctr=.;KCNQ1 pot spec=.;KCNQ2 pot confirm=44;Kir21 spec=.;KCNQ2 W236L pot=.
CCOc1cccc(N(C(=O)CCC(=O)Nc2cc(C)on2)C(C(=O)NC(C)(C)C)c2ccc(OC)cc2)c1 (configuration not stated)	.	/	/	/
SMILES	KCNQ2 inh	KCNQ2 enhance	Kir21 conf inh	HEK293 Tl flux	others
Cn1c(-[n+]2c(-c3ccccc3)cc(-c3ccccc3)cc2-c2ccccc2)nc2c([N+](=O)[O-])cccc21	.	/	/	/
Cc1ccc(NC(=O)c2nc(S(=O)(=O)Cc3ccccc3)ncc2Cl)cc1	.	.	/	/
O=C1CCC(=O)N1c1ccc(NC2CCN(Cc3ccccc3)CC2)c([N+](=O)[O-])c1	.	/	/	/
C=CCn1c(SCc2c(C)noc2C)nc2ccccc2c1=O	.	/	/	/
CCN(CC)CCCCN1c2ccccc2Sc2ccccc21	.	/	44%	.
O=C(c1cccc(NS(=O)(=O)c2ccccc2)c1)N1CCCCC1	.	/	/	/
COc1ccc(CCN2CCCC(CN(C)Cc3cccc(OC)c3)C2)cc1 (configuration not stated)	.	.	33%	.
COC(=O)c1ccc2c(=O)n(CCCCCC(=O)N3CCN(c4ccccc4)CC3)c(=O)[nH]c2c1	.	.	/	/
CCc1cc(-c2n[nH]c(C)c2-c2nc(C)cs2)c(O)cc1OC	.	.	37%	.
CCC(C)NC(=O)C1CCC(CNS(=O)(=O)c2ccccc2)CC1 (configuration not stated)	.	.	/	/
Cc1cc(Cl)c(S(=O)(=O)NC(C(=O)O)C(C)C)cc1OCC(=O)NC1CCCCC1 (configuration not stated)	.	/	/	/
Cc1ccc(-n2nc3c(=O)n(CCCC(=O)NCCN4CCN(C)CC4)nc(C)c3c2C)cc1	.	/	/	/
CCn1c(SCc2ccc(C#N)cc2)nnc1-c1cccc(Cl)c1	.	/	/	/
COc1ccc(/C=C/C(=O)Nc2c(C)nn(C)c2C)cc1COc1ccc(Cl)cc1Br	.	.	/	/
CSc1nc(-c2cccs2)c(C#N)c(=O)[nH]1	.	.	/	/
O=C(OCC(=O)N1CCN(S(=O)(=O)c2ccc(Cl)cc2)CC1)c1cccc(OC(F)F)c1	.	11	.	.	CHO-K1 ctr=.;KCNQ1 pot spec=.;KCNQ2 pot confirm=12;Kir21 spec=.;KCNQ2 W236L pot=.
CCc1ccc(S(=O)(=O)Nc2nnc(N)s2)cc1	.	/	/	/
Cc1cc(Br)ccc1OCC(=O)NNC(=O)C(=O)Nc1ccccc1	.	11.3	.	227.5%	CHO-K1 ctr=69.9;KCNQ1 pot spec=.;KCNQ2 pot confirm=36.2;Kir21 spec=.;KCNQ2 W236L pot=.
CN(C)C(=O)c1cn(-c2ccccc2)nc1-c1cccs1	.	.	/	/
O=C(C1=C[C@H](c2ccccc2)C[C@H](OCc2ccc(CO)cc2)O1)N1CCN(Cc2ccccc2)CC1	.	/	/	/
CN1CCc2c(sc(/N=C/c3cc(C(C)(C)C)ccc3O)c2C#N)C1	.	11.1	.	.	CHO-K1 ctr=.;KCNQ1 pot spec=.;KCNQ2 pot confirm=.;Kir21 spec=.
O=C(Cc1ccc(F)cc1)Nc1ccccc1N1CCCC1	.	11	59%	.	CHO-K1 ctr=2.5;KCNQ1 pot spec=.;KCNQ2 pot confirm=48;Kir21 spec=.;KCNQ2 W236L pot=.
Cc1ccc(C(=O)NC(C)c2ccc3c(c2)OCO3)s1 (configuration not stated)	.	.	/	/
C=CCN1C(=O)c2ccccc2NC1c1ccc(Br)s1 (configuration not stated)	.	.	/	/
CCCCCOc1ccc(CSC(=N)N)cc1[N+](=O)[O-]	.	/	29%	.
CCn1nc(C)c(/C=N/NC(=O)c2ccc3c(c2)c(C)c(C)n3Cc2ccccc2)c1C	.	/	/	/
O=C(O)c1ccc(S(=O)(=O)c2ccc3c(c2)C(=O)N(c2ccc(O)cc2)C3=O)cc1	.	.	/	/
C=CCn1c(SCc2c(C)noc2C)nc2cc(C(=O)O)ccc2c1=O	.	.	/	/
Nc1nc(SCC(=O)Nc2ccccc2Sc2ccc(Cl)cc2)n[nH]1	.	6.21	.	.	CHO-K1 ctr=23.1;KCNQ1 pot spec=.;KCNQ2 pot confirm=9.1;Kir21 spec=.;KCNQ2 W236L pot=.

Assay outcomes: PubChem BioAssay, Johns Hopkins Ion Channel Center
